Test results published in PubChem BioAssay (EPA / NIEHS).
Where “and” joins values, the source holds several entries; their conditions need not be identical. Equal values may be shown once. Some compounds were tested as several samples or in several runs, with calls that do not always agree. Calls of active or inactive are those of the source. The calls were made as follows: active = hit-call score of the fitted dose curve at least 0.9, where 1 is the maximum; inactive = score below 0.9.

Assays:
[1] = read-out: Macrophage colony-stimulating factor (MCSF), CSF1 (gene 1435); assay: BSK_hDFCGF_MCSF: BioMAP Diversity Plus: hDFCGF Assay for Macrophage colony-stimulating factor (MCSF) Biomarker Activity (AID 2283060); conditions: primary human foreskin fibroblasts; actives raise or lower the signal
Summary of the method: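 M-CSF levels read by ELISA at 24 h post-dosing in human skin fibroblasts. Parallel cultures stained with SRB assessed cytotoxicity at the same time point; response fitted in both directions against the DMSO baseline.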

[2] = BSK_hDFCGF_SRB: Viability Assessment in the BioMAP Diversity Plus: hDFCGF Assay (AID 2283061); conditions: primary human foreskin fibroblasts;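 also: cells exposed to compound for 24 h before the read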
Summary of the method: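 Viability was read as total protein: after 10% TCA fixation, wells were stained with 0.1% sulforhodamine B and read at 560 nm. Primary human foreskin fibroblasts were dosed for 24 h, with bidirectional fitting versus DMSO.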

[3] = read-out: Monokine induced gamma interferon (MIG), CXCL9 (gene 4283); assay: BSK_hDFCGF_MIG: BioMAP Diversity Plus: hDFCGF Assay for Monokine induced gamma interferon (MIG) Biomarker Activity (AID 2283063); conditions: primary human foreskin fibroblasts; actives raise or lower the signal
Summary of the method: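 Human primary foreskin fibroblasts in the hDFCGF system, exposed to test chemical for 24 h; MIG measured by ELISA. Bidirectional curve fitting against DMSO negative control as activity baseline.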

[4] = read-out: Matrix Metallopeptidase 1 (MMP1), MMP1 (gene 4312); assay: BSK_hDFCGF_MMP1: BioMAP Diversity Plus: hDFCGF Assay for Matrix Metallopeptidase 1 (MMP1) Biomarker Activity (AID 2283064); conditions: primary human foreskin fibroblasts; actives raise or lower the signal
Summary of the method: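 hDFCGF primary fibroblasts (human foreskin); chemical added; 24 h; MMP1 by ELISA; bidirectional fit vs DMSO.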

[5] = read-out: Plasminogen activator inhibitor-1 (PAI1), SERPINE1 (gene 5054); assay: BSK_hDFCGF_PAI1: BioMAP Diversity Plus: hDFCGF Assay for Plasminogen activator inhibitor-1 (PAI1) Biomarker Activity (AID 2283066); conditions: primary human foreskin fibroblasts; actives raise or lower the signal
Summary of the method: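 Human foreskin fibroblast primary cells, 24 h chemical exposure; PAI-1 measured by ELISA. Bidirectional fitting relative to DMSO; parallel cultures stained with SRB for total protein to flag overt cytotoxicity.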

[6] = read-out: Intercellular Adhesion Molecule 1 (ICAM1), ICAM1 (gene 3383); assay: BSK_KF3CT_ICAM1: BioMAP Diversity Plus: KF3CT Assay for Intercellular Adhesion Molecule 1 (ICAM1) Biomarker Activity (AID 2283067); conditions: primary human keratinocytes with fibroblasts; actives raise or lower the signal
Summary of the method: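 Cell-surface ICAM-1 was measured by ELISA 24 h after dosing primary human skin keratinocytes co-cultured with fibroblasts. Parallel SRB staining tracked overt cytotoxicity. Gain or loss of signal was fitted relative to DMSO.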

[7] = read-out: Interferon-gamma inducible Protein 10 (IP10), CXCL10 (gene 3627); assay: BSK_KF3CT_IP10: BioMAP Diversity Plus: KF3CT Assay for Interferon-gamma inducible Protein 10 (IP10) Biomarker Activity (AID 2283068); conditions: primary human keratinocytes with fibroblasts; actives raise or lower the signal
Summary of the method: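 In a primary skin co-culture of keratinocytes and fibroblasts, IP-10 is quantified by ELISA at 24 h after dosing. SRB staining of parallel wells monitors overt toxicity. Curves are fitted both directions against DMSO.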

[8] = BSK_KF3CT_SRB: Viability Assessment in the BioMAP Diversity Plus: KF3CT Assay (AID 2283069); conditions: primary human keratinocytes with fibroblasts;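 also: total protein by sulforhodamine B staining as a cytotoxicity measure; read 24 h after compound addition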
Summary of the method: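 Keratinocytes co-cultured with foreskin fibroblasts (human primary); chemical added, 24 h; fix 10% TCA, stain 0.1% SRB, A560. Bidirectional fit vs DMSO.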

[9] = read-out: Interleukin-1 alpha (IL1a), IL1A (gene 3552); assay: BSK_KF3CT_IL1a: BioMAP Diversity Plus: KF3CT Assay for Interleukin-1 alpha (IL1a) Biomarker Activity (AID 2283070); conditions: primary human keratinocytes with fibroblasts; actives raise or lower the signal
Summary of the method: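 Chemicals were dosed onto co-cultured human keratinocytes and foreskin fibroblasts, IL-1a was quantified by ELISA at 24 h, and activity was fitted in both directions relative to DMSO controls.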

[10] = read-out: TIMP metallopeptidase inhibitor 2 (TIMP2), TIMP2 (gene 7077); assay: BSK_KF3CT_TIMP2: BioMAP Diversity Plus: KF3CT Assay for TIMP metallopeptidase inhibitor 2 (TIMP2) Biomarker Activity (AID 2283071); conditions: primary human keratinocytes with fibroblasts; actives raise or lower the signal
Summary of the method: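 Co-culture of human primary keratinocytes and foreskin fibroblasts, measured 24 h after chemical dosing. TIMP-2 quantified by ELISA and fitted in both directions relative to DMSO. Cytotoxicity checked in parallel cultures by SRB total-protein staining.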

[11] = read-out: Transforming growth factor beta 1 (TGFb1), TGFB1 (gene 7040); assay: BSK_KF3CT_TGFb1: BioMAP Diversity Plus: KF3CT Assay for Transforming growth factor beta 1 (TGFb1) Biomarker Activity (AID 2283072); conditions: primary human keratinocytes with fibroblasts; actives raise or lower the signal
Summary of the method: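 Human keratinocyte/foreskin fibroblast co-culture; TGF-b1 measured by ELISA 24 h after dosing, fitted bidirectionally versus DMSO. Cytotoxicity checked in parallel cultures by total protein (SRB staining, 560 nm).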

[12] = read-out: C-C motif chemokine 2 (Homo sapiens) (UniProt P13500); assay: BSK_KF3CT_MCP1: BioMAP Diversity Plus: KF3CT Assay for Monocyte Chemoattractant Protein 1 (MCP1/CCL2) Biomarker Activity (AID 2283073); conditions: primary human keratinocytes with fibroblasts; actives raise or lower the signal
Summary of the method: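 ELISA read-out of MCP-1, 24 h post-dose, in primary human skin keratinocytes co-cultured with fibroblasts. Parallel SRB staining monitors cytotoxicity; changes fitted both directions relative to DMSO.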

[13] = read-out: Matrix Metallopeptidase 9 (MMP9), MMP9 (gene 4318); assay: BSK_KF3CT_MMP9: BioMAP Diversity Plus: KF3CT Assay for Matrix Metallopeptidase 9 (MMP9) Biomarker Activity (AID 2283074); conditions: primary human keratinocytes with fibroblasts; actives raise or lower the signal;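 as to AC50: MMP9 protein level quantified by ELISA in the co-culture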
Summary of the method: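 Human keratinocyte/foreskin fibroblast co-culture; compound added; 24 h; MMP-9 by ELISA; bidirectional fit vs DMSO baseline.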

[14] = read-out: urokinase plasminogen activator (uPA), PLAU (gene 5328); assay: BSK_KF3CT_uPA: BioMAP Diversity Plus: KF3CT Assay for urokinase plasminogen activator (uPA) Biomarker Activity (AID 2283075); conditions: primary human keratinocytes with fibroblasts; actives raise or lower the signal
Summary of the method: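 ELISA readout of uPA, analyzed for signal gain or loss relative to DMSO, from a human primary keratinocyte–foreskin fibroblast co-culture measured 24 h after chemical treatment.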

[15] = read-out: CD40, CD40 (gene 958); assay: BSK_LPS_CD40: BioMAP Diversity Plus: LPS Assay for CD40 Biomarker Activity (AID 2283076); conditions: primary human HUVEC with PBMC; actives raise or lower the signal
Summary of the method: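 In the LPS system of human endothelial cells with peripheral blood mononuclear cells, CD40 levels were read by ELISA 24 h post-treatment. Signal changes in either direction were fitted against the DMSO baseline, with parallel SRB protein staining.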

[16] = read-out: E-selectin (Homo sapiens) (UniProt P16581); assay: BSK_LPS_Eselectin: BioMAP Diversity Plus: LPS Assay for Eselectin Biomarker Activity (AID 2283077); conditions: primary human HUVEC with PBMC; actives raise or lower the signal
Summary of the method: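 E-selectin ELISA on LPS-stimulated endothelial cell/PBMC co-cultures, read 24 h post-treatment; gains and losses fitted against DMSO. Parallel SRB staining (0.1% SRB after 10% TCA fixation, 560 nm) flags overt cytotoxicity.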

[17] = read-out: Interleukin-8 (IL8), CXCL8 (gene 3576); assay: BSK_LPS_IL8: BioMAP Diversity Plus: LPS Assay for Interleukin-8 (IL8) Biomarker Activity (AID 2283078); conditions: primary human HUVEC with PBMC; actives raise or lower the signal
Summary of the method: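 ELISA read-out of IL-8 after 24 h chemical treatment of LPS-activated endothelial/PBMC human primary co-cultures. Changes either up or down relative to DMSO; overt cytotoxicity checked by sulforhodamine B staining in parallel wells.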

[18] = BSK_LPS_SRB: Viability Assessment in the BioMAP Diversity Plus: LPS Assay (AID 2283079); conditions: primary human HUVEC with PBMC;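 also: total protein by sulforhodamine B absorbance as a cytotoxicity measure; measured one day after compound addition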
Summary of the method: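 SRB viability endpoint: cells fixed with 10% TCA, stained with 0.1% SRB, read at 560 nm, 24 h post-dose. HUVEC/PBMC co-culture; signal change in either direction scored relative to DMSO.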

[19] = read-out: Vascular cell adhesion molecule 1 (VCAM1), VCAM1 (gene 7412); assay: BSK_hDFCGF_VCAM1: BioMAP Diversity Plus: hDFCGF Assay for Vascular cell adhesion molecule 1 (VCAM1) Biomarker Activity (AID 2283065); conditions: primary human foreskin fibroblasts; actives raise or lower the signal
Summary of the method: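 ELISA readout of VCAM-1 on human dermal fibroblast primary cultures, 24 h after chemical exposure. Gain or loss of signal fitted in both directions against DMSO baseline.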

Measured: AC50

Chain of E-selectin (Homo sapiens) (P16581 whole entry, looked up): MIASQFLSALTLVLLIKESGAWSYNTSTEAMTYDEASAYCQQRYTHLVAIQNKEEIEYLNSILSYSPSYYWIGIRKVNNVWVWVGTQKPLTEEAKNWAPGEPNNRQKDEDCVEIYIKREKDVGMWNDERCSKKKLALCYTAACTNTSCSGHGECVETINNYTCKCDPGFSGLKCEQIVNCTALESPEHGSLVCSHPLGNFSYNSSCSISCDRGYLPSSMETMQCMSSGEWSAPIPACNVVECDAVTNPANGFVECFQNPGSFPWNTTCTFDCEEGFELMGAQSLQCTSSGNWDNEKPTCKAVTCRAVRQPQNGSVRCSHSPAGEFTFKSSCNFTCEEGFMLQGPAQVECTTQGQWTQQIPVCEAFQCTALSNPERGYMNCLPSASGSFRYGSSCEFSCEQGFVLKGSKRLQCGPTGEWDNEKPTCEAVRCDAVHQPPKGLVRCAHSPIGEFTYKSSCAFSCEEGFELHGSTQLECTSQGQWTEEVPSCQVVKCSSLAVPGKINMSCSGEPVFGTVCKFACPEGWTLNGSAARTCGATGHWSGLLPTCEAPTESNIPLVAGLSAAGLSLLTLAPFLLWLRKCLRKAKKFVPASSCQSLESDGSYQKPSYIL

Cc1c(O)cccc1O
not listed: [18] | [19]
inactive: all other assays above

COC(OC)(C(=O)c1ccccc1)c1ccccc1
active: [17] 16 nM
not listed: [18] | [19]
inactive: all other assays above

Nc1ccc(C(=O)O)cc1
not listed: [18] | [19]
inactive: all other assays above

C[N+](C)(C)CCCNS(=O)(=O)C(F)(F)C(F)(F)C(F)(F)C(F)(F)C(F)(F)C(F)(F)C(F)(F)C(F)(F)F
inactive: [3] | [4] | [6] | [9] | [10] | [12] | [14] | [16]
active: [1] 46.1 µM and 48.7 µM | [2] 55.3 µM and 47.5 µM | [5] 47.8 µM and 53.5 µM | [6] 47.6 µM | [7] 42.7 µM and 46.7 µM | [8] 49.8 µM and 51.4 µM | [13] 30 µM and 44.7 µM | [15] 42.8 µM and 25.4 µM | [16] 48.1 µM | [17] 31.3 µM and 39.7 µM

CCCCCCOC(=O)CCCCC(=O)OCCCCCC
not listed: [18] | [19]
inactive: all other assays above

CCOC(=O)C1=NOC(c2ccccc2)(c2ccccc2)C1
active: [11] 113 nM
not listed: [19]
inactive: all other assays above

CCCCCCCCC(CO)CCCCCC (stereo not given)
active: [1] 4.32 µM | [2] 2 µM | [5] 3.75 µM
inactive: all other assays above

CC(C)C(=O)OCCc1ccccc1
not listed: [11] | [18]
inactive: all other assays above
